Molecules are shown by their SMILES. Structures can show the parent of a compound that is named as a salt.

The test system of the assay is Neuro-2a. Kind of assay: neurite formation score, plate-normalized to DMSO control mean 5.04 (score (0-8 scale)); higher = more or longer neurites. The following applies: 1 µM. As to the method:
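Neuro-2a mouse neuroblastoma cells in PLL-coated 96-well plates were pre-treated for 1 h in DMEM(+) with each kinase inhibitor at 1 µM, then switched to serum-free DMEM(-) with inhibitor to induce neurite outgrowth and fixed about 2-3 h later. Three blinded observers scored neurite formation from 0 (no neurites) to 8 (long neurites on almost all cells).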
The compound `NC(=O)Nc1sc(-c2ccc(F)cc2)cc1C(N)=O` registered a neurite formation score of 4.36.

Turning to `CCOc1ccc(Nc2ccc(/C(=C3C=C/C(=[N+](/CC)Cc4cccc(S(=O)(=O)[O-])c4)C=C/3C)c3ccc(N(CC)Cc4cccc(S(=O)(=O)O)c4)cc3C)cc2)cc1` [Brilliant Blue G], the neurite formation score amounted to 5.21.

Regarding `COc1ccc(-c2cc3c(C)nc(N)nc3n([C@H]3CC[C@H](OCCO)CC3)c2=O)cn1`, the neurite formation score was determined as 3.96.

As for `C=CC(=O)Nc1cccc(Nc2nc(Nc3ccc(NC4CN(CCF)C4)cc3OC)ncc2C(F)(F)F)c1`, the neurite formation score came to 4.88.

In turn, `NCC(=O)Nc1ccc(-n2nc(C(F)(F)F)cc2-c2ccc3c(ccc4ccccc43)c2)cc1` showed a neurite formation score of 5.57.

As for `COc1ccc(Cl)cc1NC(=O)Nc1cc(C)nc2ccccc12`, the neurite formation score came out at 3.91.

Turning to `CC(C)(C)c1cc(NC(=O)Nc2ccc(-c3cn4c(n3)sc3cc(OCCN5CCOCC5)ccc34)cc2)no1` [Quizartinib (AC220)], the neurite formation score amounted to 4.57.

Turning to `C[C@@H](Oc1ccc2[nH]nc(/C=C/c3cnn(CCO)c3)c2c1)c1c(Cl)cncc1Cl`, the neurite formation score stood at 1.02.

The compound `COc1ccc(S(=O)(=O)N(CCO)c2ccccc2CN(C)C/C=C/c2ccc(Cl)cc2)cc1` [KN-93 Phosphate] displayed a neurite formation score of 4.21.

`CN(C)c1nc2c(Br)c(Br)c(Br)c(Br)c2[nH]1` gave a neurite formation score of 5.02.

In turn, `Cc1ccc(-c2csc3ncnc(SCCC(=O)O)c23)cc1` had a neurite formation score of 4.02.

Regarding `COc1cc2nccc(Oc3ccc(NC(=O)NC4CC4)c(Cl)c3)c2cc1C(N)=O` [Lenvatinib (E7080)], the neurite formation score was 4.57.

The compound `Nc1nc(NCCNc2ncc(-n3ccnc3)c(-c3ccc(Cl)cc3Cl)n2)ccc1[N+](=O)[O-]` returned a neurite formation score of 5.29.

On to `O=C(Nc1cccc(Nc2ncc(Br)c(NCCc3cnc[nH]3)n2)c1)N1CCCC1`, for which the neurite formation score came out at 3.91.

In the case of `Cn1sc(=O)n(Cc2ccccc2)c1=O`, the neurite formation score was determined as 2.96.

`CC(=O)c1c(C)c2cnc(Nc3ccc(N4CCNCC4)cn3)nc2n(C2CCCC2)c1=O`: the neurite formation score is 4.57.

Take `CC(C)c1cc(CNc2nc(Nc3cc(C4CC4)[nH]n3)cc(N3CCN(C)CC3)n2)on1`: the neurite formation score is 0.692.

As for `CCS(=O)(=O)Nc1ccc2[nH]c(O)c(C(=Nc3ccc(CN4CCCCC4)cc3)c3ccccc3)c2c1` [Hesperadin], the neurite formation score is 1.02.

As to `NC(=S)N/N=C/c1ncccc1N` [Triapine], the neurite formation score stood at 4.88.

Regarding `C[C@H](NC(=O)/C(C#N)=C/c1cccc(Br)n1)c1ccccc1`, the neurite formation score worked out at 4.36.

As to `CNC(=O)c1cc(COc2nnc(Nc3ccc(Cl)cc3)c3ccoc23)ccn1` [Telatinib (BAY 57-9352)], the neurite formation score came out at 4.96.

`N#CCNC(=O)c1ccc(-c2ccnc(Nc3ccc(N4CCOCC4)cc3)n2)cc1` [CYT387 sulfate salt] registered a neurite formation score of 4.69.

For the compound `COc1c(OCCCN2CCOCC2)ccc2c3n(c(=NC(=O)c4cnc(N)nc4)nc12)CCN3` [BAY 80-6946 (Copanlisib)], the neurite formation score was determined as 4.14.

Compound `C[C@@H](Oc1cc(-n2cnc3ccc(CN4CCN(C)CC4)cc32)sc1C(N)=O)c1ccccc1C(F)(F)F` showed a neurite formation score of 4.29.

Compound `CCCCCCCCCCCCCCCCCC(=O)OC[C@H](CO)OC(=O)CCCCCCCCCCCCCCCCC` [1,2-Distearoyl-sn-glycerol] yielded a neurite formation score of 4.54.

In turn, `Cc1c(NC(=O)c2ccc(C(C)(C)C)cc2)cccc1-c1cn(C)c(=O)c(Nc2ccc(C(=O)N3CCOCC3)cc2)n1` showed a neurite formation score of 5.57.

`Cc1cc(C)c(/C=C2\C(=O)Nc3ccccc32)[nH]1` came in with a neurite formation score of 5.02.

`COc1ccc(-c2ccc3c(N4CCOCC4)nc(N4C[C@@H](C)O[C@@H](C)C4)nc3n2)cc1CO` showed a neurite formation score of 4.36.

For `O=C(NOCC1CC1)c1ccc(F)c(F)c1Nc1ccc(I)cc1Cl`, the neurite formation score came out at 3.91.

As to `Cn1cnc2c(F)c(Nc3ccc(Br)cc3Cl)c(C(=O)NOCCO)cc21` [AZD6244 (Selumetinib)], the neurite formation score is 4.24.

Turning to `CNC(=O)c1ccc(C)c(-n2c(C)cc(OCc3ccc(F)cc3F)c(Br)c2=O)c1`, the neurite formation score was 3.57.

The compound `C=CC(=O)Nc1cccc(Oc2nc(Nc3ccc(N4CCN(C)CC4)cc3OC)ncc2Cl)c1` had a neurite formation score of 4.24.

With `C=CC(=O)Nc1cccc(Sc2nc(Nc3ccc(N4CCN(C)CC4)cc3)ncc2Cl)c1`, the neurite formation score came out at 4.91.

Compound `COc1cc2nccc(Oc3ccc(NC(=O)C4(C(=O)Nc5ccc(F)cc5)CC4)cc3)c2cc1OC` [Cabozantinib malate (XL184)] displayed a neurite formation score of 2.29.

As for `CNC(=O)c1cc(Oc2ccc(NC(=O)Nc3ccc(Cl)c(C(F)(F)F)c3)c(F)c2)ccn1` [Regorafenib], the neurite formation score was found to be 5.24.

Turning to `CN1CCN(c2ccc(C(=O)Nc3n[nH]c4ccc(Cc5cc(F)cc(F)c5)cc34)c(NC3CCOCC3)c2)CC1` [Entrectinib], the neurite formation score was 2.54.

In turn, `COc1ccc(S(=O)(=O)N(C(C)=O)c2ccccc2/C=C/c2cc[n+]([O-])cc2)cc1` registered a neurite formation score of 0.569.

Values taken from the supplement of paper PMC8047044.
